In PubChem BioAssay (NCATS):
Records with an inconclusive call do not appear. Calls of active or inactive are those of the source. Calls follow the shape of the dose curve; as a rule, active = well fitted curve in the direction sought with a large enough effect; inconclusive = small, poorly fitted or top-dose-only effect, or another doubt; inactive = no such curve, though single readings can be large; an effect the other way counts as inactive or inconclusive.

Legend:
[1] = Quantitative High-Throughput drug screen in 47 multiple myeloma cell lines against the NCATS MIPE library collection: Karpas25_ECACC cell viability assay (AID 1918968; also: nearly all actives have a fitted effect of over 35% in size)
Outline: (§1)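 We plated 500 myeloma cells per well, pinned in MIPE 4.0 compounds, and incubated for 48 hours at 37C. ATP was then quantified with CellTiter-Glo, with DMSO and media-only wells defining 100% and 0%.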

[2] = Quantitative High-Throughput drug screen in 47 multiple myeloma cell lines against the NCATS MIPE library collection: KMS27_JCRB cell viability assay (AID 1918970); details: KMS27 myeloma cells, CellTiter-Glo ATP viability, 48 h; viability (% of DMSO): at 45.8 µM (top of the series); also: nearly all actives have a fitted effect of over 30% in size
Outline: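 KMS27_JCRB myeloma cells, 500 per well, exposed 48 h at 37 C, 5% CO2 to MIPE 4.0 compounds. Viability from ATP by CellTiter-Glo luminescence, normalized to DMSO (100%) and medium-only (0%) wells.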

[3] = Quantitative High-Throughput drug screen in 47 multiple myeloma cell lines against the NCATS MIPE library collection: KMS21BM_JCRB cell viability assay (AID 1918974); details: ATP luminescence, 48 h; viability: at 45.8 µM (top of the series)
Outline: as §1

[4] = Quantitative High-Throughput drug screen in 47 multiple myeloma cell lines against the NCATS MIPE library collection: NCIH929_DSMZ cell viability assay (AID 1918978); also: nearly all actives have a fitted effect of over 35% in size
Outline: (§2)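 Viability after 48 h drug exposure was measured as ATP-dependent luminescence. Cells, 500 per well, sat at 37 °C under 5% CO2; DMSO wells set 100%, media-only wells 0%.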

[5] = Quantitative High-Throughput drug screen in 47 multiple myeloma cell lines against the NCATS MIPE library collection: KMS12BM_JCRB cell viability assay (AID 1918971); also: nearly all actives have a fitted effect of over 35% in size
Outline: (§3)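 Myeloma cell lines, 500 cells per well, exposed to MIPE 4.0 library compounds for 48 h at 37C, 5% CO2. Viability from ATP by CellTiter-Glo luminescence; normalised to DMSO (100%) and media-only (0%) wells.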

[6] = Quantitative High-Throughput drug screen in 47 multiple myeloma cell lines against the NCATS MIPE library collection: KMS12PE_JCRB cell viability assay (AID 1918972); also: nearly all actives have a fitted effect of over 30% in size
Outline: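 qHTS of the MIPE 4.0 collection: 500 myeloma cells/well, 48 h drug exposure at 37C in 5% CO2, then CellTiter-Glo for 5 min at room temperature before luminescence reading.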

[7] = Quantitative High-Throughput drug screen in 47 multiple myeloma cell lines against the NCATS MIPE library collection: KMS20_JCRB cell viability assay (AID 1918973); also: nearly all actives have a fitted effect of over 45% in size
Outline: as §1

[8] = Quantitative High-Throughput drug screen in 47 multiple myeloma cell lines against the NCATS MIPE library collection: MMM1_PLB cell viability assay (AID 1918976); also: nearly all actives have a fitted effect of over 35% in size
Outline: as §2

[9] = Quantitative High-Throughput drug screen in 47 multiple myeloma cell lines against the NCATS MIPE library collection: MOLP8_DSMZ cell viability assay (AID 1918977); also: nearly all actives have a fitted effect of over 45% in size
Outline: as §2

[10] = Quantitative High-Throughput drug screen in 47 multiple myeloma cell lines against the NCATS MIPE library collection: KMS26_JCRB cell viability assay (AID 1918975); also: nearly all actives have a fitted effect of over 45% in size
Outline: as §3
Potency is read from the fitted curve at half-maximal effect.

CCCCOc1ccc(C(=O)Nc2ccc(F)cc2F)cc1
active: viability [3] 103%
inactive: Potency [1] | Potency [2] | Potency [4]

C#CCC(Cc1cnc2nc(N)nc(N)c2n1)c1ccc(C(=O)N[C@@H](CCC(=O)O)C(=O)O)cc1 (some centres not stated)
active: Potency [1] 11.8 µM | Potency [4] 0.118 µM
inactive: Potency [5] | Potency [6] | Potency [7] | Potency [8]

CC[C@@]1([C@@H]2O[C@@H]([C@H]3O[C@@](O)(CO)[C@H](C)C[C@H]3C)C[C@H]2C)CC[C@H]([C@]2(C)CC[C@]3(C[C@H](O)[C@@H](C)[C@@H]([C@@H](C)[C@@H](OC)[C@H](C)C(=O)O)O3)O2)O1
active: Potency [1] 3.23 µM | Potency [5] 0.0457 µM | Potency [6] 0.0911 µM | Potency [7] 0.0512 µM | Potency [3] 0.144 µM | Potency [8] 0.575 µM | Potency [9] 0.204 µM | Potency [4] 0.288 µM

Cc1onc(-c2ccccc2)c1C(=O)N[C@@H]1C(=O)N2[C@@H](C(=O)O)C(C)(C)S[C@@H]12
inactive: Potency [1] | Potency [5] | Potency [6] | Potency [3] | Potency [10] | Potency [4]

C[C@@H]1C(=O)O[C@H]2CC34[C@H]5C[C@@H](C(C)(C)C)C36[C@H](OC(=O)[C@@H]6O)O[C@@]4(C(=O)O5)[C@]21O (some centres not stated)
inactive: Potency [1] | Potency [5] | Potency [6] | Potency [7] | Potency [10] | Potency [9] | Potency [4]

COc1ccc(Nc2nccc(NCCO)n2)cc1
inactive: Potency [1] | Potency [2] | Potency [10] | Potency [4]

O=S(=O)(O)CCSSCCS(=O)(=O)O
inactive: Potency [1] | Potency [2] | Potency [10]

O=C(O)CCCCCC(=O)NN=C1CCCC1
inactive: Potency [1] | Potency [2] | Potency [6] | Potency [9]

CCN(CC)Cc1ccc2cc(COC(=O)Nc3ccc(C(=O)NO)cc3)ccc2c1
active: Potency [1] 0.372 µM | Potency [5] 0.469 µM | Potency [6] 0.469 µM | Potency [7] 0.332 µM | Potency [3] 0.0418 µM | Potency [9] 0.372 µM | Potency [4] 0.59 µM

C[N+]1(C)[C@@H]2C[C@@H](OC(=O)C(O)(c3cccs3)c3cccs3)C[C@H]1[C@@H]1O[C@@H]12
inactive: Potency [1] | Potency [2] | Potency [7] | Potency [9] | Potency [4]

COC(=O)[C@@H]1[C@H]2C[C@@H]3c4[nH]c5ccccc5c4CCN3C[C@@H]2CC[C@@H]1O
inactive: Potency [1] | Potency [2] | Potency [10] | Potency [9] | Potency [4]

O=C(Nc1cc2cc[nH]c2cn1)c1ccccc1
active: Potency [1] 8.33 µM | Potency [5] 14.8 µM | Potency [6] 8.33 µM | Potency [7] 9.35 µM | Potency [10] 11.8 µM | Potency [9] 3.72 µM | Potency [4] 8.33 µM

COc1cc(OC)cc(-c2ccc3ncc4ccc(=O)n(-c5ccc(N6CCNCC6)c(C(F)(F)F)c5)c4c3c2)c1
active: Potency [1] 2.96 µM | Potency [5] 5.26 µM | Potency [6] 3.72 µM | Potency [7] 4.18 µM | Potency [3] 5.26 µM | Potency [10] 5.9 µM | Potency [8] 7.43 µM | Potency [9] 4.18 µM | Potency [4] 3.72 µM

C=C(C)[C@@H]1CC[C@]2(C)CC[C@]3(C)[C@H](CC[C@@H]4[C@@]5(C)CC[C@H](O)C(C)(C)[C@H]5CC[C@]43C)[C@@H]12
inactive: Potency [1] | Potency [5] | Potency [6] | Potency [7] | Potency [10] | Potency [9] | Potency [4]

C[C@@H]1[C@H](C)CC[C@]2(C(=O)O)CC[C@]3(C)C(=CC[C@@H]4[C@@]5(C)C[C@@H](O)[C@H](O)[C@@](C)(CO)[C@H]5CC[C@]43C)[C@@H]12
inactive: Potency [1] | Potency [2] | Potency [7] | Potency [10] | Potency [9] | Potency [4]

CCOC(=O)N1CCN([N+]([O-])=NOc2ccc([N+](=O)[O-])cc2[N+](=O)[O-])CC1
active: Potency [1] 0.469 µM | Potency [5] 1.48 µM | Potency [6] 8.33 µM | Potency [7] 1.18 µM | Potency [10] 0.833 µM | Potency [8] 3.72 µM | Potency [9] 2.35 µM | Potency [4] 1.32 µM

COc1ccc(CCC(=O)c2c(O)cc(O[C@@H]3O[C@H](CO)[C@@H](O)[C@H](O)[C@@H]3O[C@@H]3O[C@@H](C)[C@H](O)[C@@H](O)[C@@H]3O)cc2O)cc1O
active: Potency [1] 9.35 µM
inactive: Potency [5] | Potency [6] | Potency [3] | Potency [10] | Potency [8]

CC(C)(C)[N+]([O-])=Cc1ccc(S(=O)(=O)O)cc1S(=O)(=O)O
inactive: Potency [1] | Potency [2] | Potency [7] | Potency [10] | Potency [9] | Potency [4]

Cc1cnc(Nc2ccc(N3CCN(C)CC3)cc2)nc1Nc1cccc(S(=O)(=O)NC(C)(C)C)c1
active: Potency [1] 1.66 µM | Potency [5] 2.64 µM | Potency [6] 1.66 µM | Potency [7] 7.43 µM | Potency [3] 0.148 µM | Potency [10] 6.62 µM | Potency [8] 2.96 µM | Potency [9] 2.09 µM | Potency [4] 2.35 µM

C[C@H](CCC(=O)O)[C@H]1CC[C@H]2[C@@H]3[C@H](O)C[C@@H]4C[C@H](O)CC[C@]4(C)[C@@H]3CC[C@]12C
inactive: Potency [1] | Potency [5] | Potency [6] | Potency [7] | Potency [10] | Potency [9] | Potency [4]

COc1cc(C[C@@H](CO)[C@H](CO)Cc2ccc(O)c(OC)c2)ccc1O
active: Potency [1] 0.418 µM | Potency [2] 2.96 µM | Potency [7] 0.526 µM | Potency [3] 2.35 µM | Potency [10] 1.32 µM | Potency [4] 0.59 µM

COC(=O)C=CC(=O)OC
inactive: Potency [5] | Potency [6]
active: Potency [1] 1.48 µM | Potency [7] 2.64 µM | Potency [4] 0.264 µM

N#Cc1cc(NC(=O)Nc2nnc(-c3ccncc3)s2)ccc1-c1cn[nH]c1
inactive: Potency [1] | Potency [2] | Potency [10] | Potency [4]
active: Potency [8] 3.32 µM

N#Cc1c(C2CCNCC2)cc(-c2c(O)cccc2OCC2CC2)nc1N
active: Potency [1] 18.7 µM | Potency [5] 14.8 µM | Potency [6] 20.9 µM | Potency [7] 23.5 µM | Potency [3] 16.6 µM | Potency [10] 18.7 µM | Potency [8] 18.7 µM | Potency [9] 14.8 µM | Potency [4] 20.9 µM

CC(=O)N1CCN(c2ccc(OCc3nn(C)c(C)c3-c3cccc4c(CCCOc5cccc6ccccc56)c(C(=O)O)n(Cc5cccnc5)c34)cc2)CC1
active: Potency [1] 0.0833 µM | Potency [2] 0.0743 µM | Potency [7] 0.0526 µM | Potency [10] 3.72 µM | Potency [9] 16.6 µM | Potency [4] 0.0332 µM

O=C(NNC(=O)c1ccc(CNS(=O)(=O)c2ccc(F)c(Cl)c2)cc1)c1ccccc1
inactive: Potency [1] | Potency [2] | Potency [7] | Potency [9] | Potency [4]

C=CCNC1=C2C[C@@H](C)C[C@H](OC)[C@@H](O)[C@@H](C)C=C(C)[C@H](OC(N)=O)[C@@H](OC)C=CC=C(C)C(=O)NC(=CC1=O)C2=O
active: Potency [1] 1.48 µM | Potency [5] 0.469 µM | Potency [6] 0.0833 µM | Potency [7] 0.001 µM | Potency [10] 2.35 µM | Potency [8] 5.9 µM | Potency [9] 0.264 µM | Potency [4] 1.18 µM

NC(=O)Nc1cc(-c2ccc(CN3CCOCC3)cc2)sc1C(N)=O
active: Potency [1] 1.32 µM | Potency [5] 20.9 µM | Potency [6] 1.18 µM | Potency [7] 2.64 µM | Potency [3] 1.32 µM | Potency [10] 23.5 µM | Potency [8] 6.62 µM | Potency [9] 14.8 µM | Potency [4] 2.64 µM

NC(=O)c1ncn([C@@H]2O[C@H](CO)[C@@H](O)[C@@H]2O)c1O
active: Potency [8] 2.64 µM
inactive: Potency [1] | Potency [5] | Potency [6] | Potency [7] | Potency [9] | Potency [4]

O=C(O)C[C@H](O)C[C@H](O)C=Cc1c(C2CC2)nc2ccccc2c1-c1ccc(F)cc1
active: Potency [1] 4.69 µM | Potency [2] 3.32 µM | Potency [8] 14.8 µM | Potency [9] 4.69 µM | Potency [4] 3.72 µM

CN(C)c1ccc2cc(C(=O)N[C@@H](CCCN=C(N)CCl)C(=O)NCc3ccccc3)ccc2c1
active: Potency [1] 13.2 µM | Potency [5] 11.8 µM | Potency [6] 7.43 µM | Potency [7] 8.33 µM | Potency [10] 6.62 µM | Potency [8] 18.7 µM | Potency [9] 9.35 µM | Potency [4] 16.6 µM

CC(N[C@H]1CCCC[C@H]1NC(=O)c1ccc(Cl)cc1)c1cccc2ccccc12 (some centres not stated)
inactive: Potency [10] | Potency [9]
active: Potency [1] 14.8 µM | Potency [2] 0.118 µM

C[C@@]12C[C@@]3(O)O[C@@H](O1)[C@]1(COC(=O)c4ccccc4)[C@@H]3C[C@@]12O[C@@H]1O[C@H](CO)[C@@H](O)[C@H](O)[C@@H]1O
inactive: Potency [1] | Potency [2] | Potency [10] | Potency [4]

Nc1cccc2c1C(=O)N(C1CCC(=O)NC1=O)C2=O (configuration not stated)
active: Potency [1] 8.33 µM
inactive: Potency [2] | Potency [6] | Potency [9]

CC1(C)O[C@@H]2C[C@H]3[C@@H]4CCC5=CC(=O)C=C[C@]5(C)[C@@H]4[C@@H](O)C[C@]3(C)[C@]2(C(=O)CO)O1
active: Potency [1] 0.148 µM | Potency [7] 6.62 µM | Potency [4] 16.6 µM
inactive: Potency [5] | Potency [6] | Potency [10]

Cc1cnn(C)c1C(=O)Nc1cc(Nc2ccc3c(C=Cc4ccccn4)n[nH]c3c2)ccc1F
active: Potency [1] 4.69 µM | Potency [2] 2.64 µM | Potency [10] 33.2 µM | Potency [8] 13.2 µM | Potency [4] 14.8 µM

CCC(C(=O)O)C1CCC(C)C(C(C)C(O)C(C)C(=O)C(CC)C2OC3(C=CC(O)[C@@]4(CC[C@](C)(C5CC[C@@](O)(CC)C(C)O5)O4)O3)C(C)CC2C)O1 (some centres not stated)
active: Potency [1] 7.43 µM | Potency [5] 0.148 µM | Potency [6] 0.743 µM | Potency [10] 0.526 µM | Potency [8] 6.62 µM | Potency [9] 0.743 µM | Potency [4] 10.5 µM
